Values joined by “and” are separate entries in the source; they are usually repeats but may differ in a detail not shown here. Equal entries are not always repeated. The campaign covered roughly 5,500 compounds. About 2,000 (36%) were called active. Inconclusive results (about 18%) are left out. Rule as the data show it: active = normalized growth mostly below about 0.91 (no sharp cut-off); inconclusive = no clear call, values can overlap the other calls; inactive = mostly above about 0.92. The list shows a part of the results.
Assay: chemical genetic growth profiling, strain panel (AID 1159580);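 also: tested at 20 µM; growth read once vehicle control cultures reached saturation at 30 °C; 1 = growth at the plate median or of vehicle wells; lower values mean less growth of the strain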
Conditions: S. cerevisiae deletion strains, growth OD

Measured: normalized growth

O=C1CC2OCC=C3CN4CC[C@]56c7ccccc7N1C5[C@H]2[C@H]3CC46 (some centres not stated)
inactive: locus YAL013W, strain DEP1, hits give low values 1 | locus YAL021C, strain ccr4, hits give low values 1.03 | locus YAL026C, strain drs2, hits give low values 1.03 | locus YAL030W, strain snc1, hits give low values 1.01 | locus YBL061C, strain skt5, hits give low values 1.01 | locus YBR009C, strain hhf1, hits give low values 1.02 | locus YBR021W, strain FUR4, hits give low values 1.01 | locus YBR023C, strain chs3, hits give low values 1.03 | locus YBR171W, strain sec66, hits give low values 1.03 | locus YBR229C, strain ROT2, hits give low values 1 | locus YBR231C, strain swc5, hits give low values 1.02 | locus YBR279W, strain paf1, hits give low values 1.03 | locus YCL011C, strain gbp2, hits give low values 1.03 | locus YCL016C, strain dcc1, hits give low values 1.03 | locus YCL029C, strain bik1, hits give low values 1 | locus YCL061C, strain MRC1, hits give low values 1.02 | locus YCL069W, strain vba3, hits give low values 1.02 | locus YCR088W, strain abp1, hits give low values 1.03 | locus YDL005C, strain med2, hits give low values 1.03 | locus YDL035C, strain GPR1, hits give low values 1.01 | locus YDL040C, strain nat1, hits give low values 1.03 | locus YDL074C, strain BRE1, hits give low values 1.02 | locus YDL101C, strain DUN1, hits give low values 1.01 | locus YDL134C, strain PPH21, hits give low values 1.01 | locus YDL185W, strain tfp1, hits give low values 0.983 | locus YDL192W, strain arf1, hits give low values 1 | locus YDR001C, strain nth1, hits give low values 1.03 | locus YDR069C, strain doa4, hits give low values 1.02 | locus YDR101C, strain arx1, hits give low values 0.992 | locus YDR137W, strain rgp1, hits give low values 1.05 | locus YDR150W, strain NUM1, hits give low values 1.01 | locus YDR159W, strain sac3, hits give low values 1.01 | locus YDR162C, strain NBP2, hits give low values 1.01 | locus YDR195W, strain ref2 1.1 | locus YDR297W, strain sur2, hits give low values 1.02 | locus YDR318W, strain mcm21, hits give low values 0.999 | locus YDR334W, strain swr1, hits give low values 1.01 | locus YDR335W, strain msn5, hits give low values 1.03 | locus YDR388W, hits give low values 1 | locus YDR392W, strain spt3, hits give low values 1.03 | locus YDR502C, strain sam2, hits give low values 1 | locus YEL003W, strain gim4, hits give low values 1.02 | locus YEL037C, strain rad23, hits give low values 1.03 | locus YEL061C, strain CIN8 (second series), hits give low values 1.02 | locus YEL061C, strain CIN8, hits give low values 1.01 | locus YER015W, strain faa2, hits give low values 1.03 | locus YER016W, strain bim1, hits give low values 1.02 | locus YER110C, hits give low values 0.996 | locus YER111C, strain swi4, hits give low values 1 | locus YER155C, strain BEM2 (second series), hits give low values 1.04 | locus YER155C, strain BEM2, hits give low values 1.02 | locus YER167W, strain BCK2, hits give low values 1.01 | locus YFR010W, strain ubp6, hits give low values 1.02 | locus YGL078C, strain dbp3, hits give low values 0.99 | locus YGL086W, strain mad1, hits give low values 0.998 | locus YGL167C, strain pmr1, hits give low values 1.02 | locus YGL173C, strain kem1, hits give low values 1.02 | locus YGL227W, strain vid30, hits give low values 1.03 | locus YGL240W, strain doc1, hits give low values 1.01 | locus YGL248W, strain PDE1, hits give low values 1.01 | locus YGL253W, strain hxk2, hits give low values 1.01 | locus YGR078C, strain PAC10, hits give low values 1.01 | locus YGR135W, strain pre9, hits give low values 0.982 | locus YGR229C, strain SMI1, hits give low values 1.03 | locus YGR252W, strain gcn5, hits give low values 0.914 | locus YHR013C, strain ard1, hits give low values 1.01 | locus YHR027C, strain rpn1, hits give low values 1.03 | locus YHR030C, strain SLT2, hits give low values 1 and 0.976 | locus YHR079C, strain IRE1 (second series), hits give low values 0.997 | locus YHR079C, strain IRE1, hits give low values 0.864 | locus YHR094C, strain hxt1, hits give low values 0.995 | locus YHR129C, strain ARP1, hits give low values 1.03 | locus YHR142W, strain chs7, hits give low values 1.03 | locus YHR200W, strain rpn10, hits give low values 1 | locus YIL066C, strain RNR3, hits give low values 1.01 | locus YIL073C, strain SPO22, hits give low values 1.02 | locus YIL125W, strain kgd1, hits give low values 1 | locus YIR030C, strain dcg1, hits give low values 1 | locus YJL092W, strain hpr5, hits give low values 1.02 | locus YJL095W, strain BCK1 (second series), hits give low values 1.03 | locus YJL095W, strain BCK1, hits give low values 1 and 0.974 | locus YJL115W, strain asf1, hits give low values 1 | locus YJL129C, strain trk1, hits give low values 1.05 | locus YJL134W, strain LCB3, hits give low values 1.01 | locus YJL154C, strain vps35, hits give low values 1.01 | locus YJL164C, strain tpk1, hits give low values 1.03 | locus YJL166W, strain qcr8, hits give low values 1.02 | locus YJL168C, strain set2, hits give low values 1 | locus YJL187C, strain SWE1 (second series), hits give low values 1.01 | locus YJL187C, strain SWE1, hits give low values 1.03 | locus YJR043C, strain POL32, hits give low values 0.997 | locus YJR066W, strain TOR1, hits give low values 0.961

Reference: PubChem BioAssay AID1159580 (chemical genetic matrix, 2015)
